According to PubChem BioAssay (Tox21):
“And” between values parts separate entries of the source, which are not always exact repeats. Equal entries are not always repeated. Records with an inconclusive call do not appear. The source made the active and inactive calls. Unless noted, calls follow the shape of the dose curve; as a rule, active = well fitted curve in the direction sought with a large enough effect in the repeat runs; inconclusive = weak or mixed curves; inactive = no such curve, though single readings can be large; an effect the other way counts as inactive or inconclusive.

What was measured:
[1] = qHTS assay to identify small molecule antagonists of the estrogen receptor alpha (ER-alpha) signaling pathway using the BG1 cell line in the presence of 0.1 nM 17-beta-estradiol - cell viability counter screen (AID 1259241); also: nearly all actives have a fitted effect of over 40% in size
How it was run: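 Cells were plated and left 24 hr, compounds in DMSO were pinned in, 17beta-estradiol was added to 0.1 nM final, and after 22 hr CellTiter-Fluor reagent was added for 30 min before fluorescence was read.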

[2] = qHTS assay to identify small molecule antagonists of the androgen receptor (AR) signaling pathway using the MDA cell line in the presence of 0.5 nM R1881 - cell viability counter screen (AID 1259242); also: nearly all actives have a fitted effect of over 45% in size; also: potency is read from the fitted curve at half-maximal effect
How it was run: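 Counter screen for cytotoxicity run in the same wells as the AR antagonist reporter screen: MDA-kb2 cells were treated 16 hr with test compounds and 0.5 nM R1881, then live-cell protease activity was measured by fluorescence.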

[3] = qHTS assay to identify small molecule HDAC inhibitors (AID 1259364); also: top concentration of the series differs between compounds; nearly all actives have a fitted effect of over 45% in size
How it was run: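 Luminescence from a cell-permeant luminogenic class I/II HDAC substrate reports endogenous deacetylase activity in intact HCT-116 cells treated with compounds for 2 h.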

[4] = qHTS assay to identify small molecule HDAC inhibitors - cell viability counter screen (AID 1259365); also: series mostly up to about 92 µM; nearly all actives have a fitted effect of over 50% in size
How it was run: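 Counter screen in wild-type HCT-116 cells: compounds dissolved in DMSO are pin-transferred onto overnight-plated cells and left 2hr at 37C. ATP-based CellTiter-Glo luminescence then measures viable cells.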

[5] = qHTS assay to identify small molecule agonists of the sonic hedgehog signaling (Shh) pathway - cell viability counter screen (AID 1259366); also: nearly all actives have a fitted effect of over 50% in size
How it was run: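 Cells are plated at 2,000 per well and left 4hr at 37C, 5% CO2 before compound addition. After 23hr of treatment, CellTiter-Fluor reagent is added for 1hr at 37C and fluorescence is measured.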

[6] = qHTS assay to identify small molecule antagonists of the sonic hedgehog signaling (Shh) pathway - cell viability counter screen (AID 1259367); also: nearly all actives have a fitted effect of over 55% in size
How it was run: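 Cells: 3T3 Gli1-Luc, 2,000/well, 4 hr pre-incubation. Compounds in DMSO, then conditioned medium. Incubation 24 hr, 37C, 5% CO2. CellTiter-Fluor at 23 hr, 1 hr, fluorescence.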

[7] = qHTS assay to identify small molecule agonists of the sonic hedgehog signaling (Shh) pathway (AID 1259368; calls by dose curve; also: nearly all actives have a fitted effect of over 15% in size; also: potency is read from the fitted curve at half-maximal effect;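 as to activity change: NIH/3T3-derived 3T3Gli1-Luc cells carrying a stable Gli1-driven firefly luciferase reporter; series mostly up to about 92 µM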)
How it was run: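 3T3Gli1-Luc (NIH/3T3 clone, stable Gli1-Luc); 4 hr pre-incubation, then cpd in DMSO 24 hr, 37 C/5% CO2; luciferase reagent 30 min RT; luminescence.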

[8] = qHTS assay to identify small molecule antagonists of the sonic hedgehog signaling (Shh) pathway (AID 1259369; calls by dose curve; also: nearly all actives have a fitted effect of over 45% in size; also: potency is read from the fitted curve at half-maximal effect)
How it was run: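 3T3Gli1-Luc, conditioned-medium-stimulated, 24hr cpd, 37C/5% CO2; Gli1-driven firefly Luc luminescence after 30min RT with luciferase reagent. Cells plated 4hr before cpd.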

[9] = molecular target: Estrogen receptor beta (Homo sapiens) (UniProt Q92731); assay: qHTS assay to identify small molecule agonists of the estrogen receptor beta (ER-beta) signaling pathway (AID 1259377; active = well fitted activation curve with a large enough effect in the signal ratio in the repeat runs, not every such curve was filed as active; the % refers to the signal ratio)
Chain of Estrogen receptor beta (Homo sapiens) (Q92731 whole entry, looked up, the tested form may be a part): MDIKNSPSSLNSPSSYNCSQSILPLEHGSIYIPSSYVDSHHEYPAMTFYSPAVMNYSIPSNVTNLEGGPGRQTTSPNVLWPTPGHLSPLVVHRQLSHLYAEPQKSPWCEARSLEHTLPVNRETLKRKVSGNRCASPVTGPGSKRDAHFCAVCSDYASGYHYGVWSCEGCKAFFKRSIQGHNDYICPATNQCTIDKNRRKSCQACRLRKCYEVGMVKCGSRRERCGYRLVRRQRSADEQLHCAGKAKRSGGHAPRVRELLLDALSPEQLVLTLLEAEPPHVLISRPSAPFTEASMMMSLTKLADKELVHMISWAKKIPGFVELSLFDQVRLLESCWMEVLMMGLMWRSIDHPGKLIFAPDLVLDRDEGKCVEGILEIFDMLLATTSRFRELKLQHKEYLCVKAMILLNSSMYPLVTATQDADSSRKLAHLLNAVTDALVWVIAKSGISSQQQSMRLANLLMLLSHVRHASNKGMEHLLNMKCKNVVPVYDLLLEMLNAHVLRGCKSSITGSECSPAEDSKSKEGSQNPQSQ
How it was run: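 Agonist mode cell assay in GripTite HEK293T cells expressing an ER-beta fusion that drives beta-lactamase from an Upstream Activator Sequence; 16 hr compound exposure at 37C, then 2 h LiveBLAzer B/G FRET substrate at room temperature, fluorescence read-out.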

[10] = molecular target: Estrogen receptor beta (Homo sapiens) (UniProt Q92731); assay: qHTS assay to identify small molecule antagonists of the estrogen receptor beta (ER-beta) signaling pathway (AID 1259378; active = well fitted inhibition curve with a large enough effect in the signal ratio in the repeat runs, not every such curve was filed as active; the % refers to the signal ratio)
How it was run: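 Antagonist mode: compounds added to beta-lactamase reporter HEK293T ER-beta-UAS cells stimulated with E2 (1nM final), 16 hr at 37C. LiveBLAzer B/G FRET substrate, 2 hours room temperature, fluorescence read-out.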

[11] = qHTS assay to identify small molecule agonists of the androgen receptor (AR) signaling pathway in the presence of an antagonist - cell viability counter screen (AID 1259379);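 also: MDA-kb2 human breast cancer cells carrying an MMTV luciferase reporter; series mostly up to about 92 µM; nearly all actives have a fitted effect of over 25% in size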
How it was run: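 Cells: MDA-kb2 (MMTV-luc, AR and GR elements), 3,000/well, 5 hr settle. Added: nilutamide 3.0uM final, then compounds (15 conc.). Incubation: 16 hr, 37C, no CO2. Read-out: CellTiter-Fluor, 1 hr, fluorescence.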

[12] = qHTS assay to identify small molecule agonists of the estrogen receptor beta (ER-beta) signaling pathway - cell viability counter screen (AID 1259380); also: nearly all actives have a fitted effect of over 30% in size
How it was run: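 HEK293T ER-beta-UAS-bla; 2% CS-FBS; 6 hr pre-plate, 16 hr cpd at 37C/5% CO2; LiveBLAzer read first, then CellTiter-Glo 30 min RT, luminescence.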

[13] = qHTS assay to identify small molecule antagonists of the estrogen receptor beta (ER-beta) signaling pathway - cell viability counter screen (AID 1259382);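 also: HEK293T cells carrying ER-beta-UAS-bla reporter stimulated with estradiol; series mostly up to about 92 µM; nearly all actives have a fitted effect of over 55% in size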
How it was run: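 Cells: ER-beta-UAS-bla HEK293T, 2,000/well, 2% CS-FBS, 6 hr settle. Cpd + E2 (1nM final), 16 hr, 37C/5% CO2. Bla FRET substrate 2 hr RT, then CellTiter-Glo 30 min RT, luminescence.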

[14] = qHTS assay to identify small molecule agonists or antagonists of the thyroid stimulating hormone receptor (TSHR) signaling pathway - wild type cell line counter screen (AID 1259384; calls by dose curve)
How it was run: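 Counter screen in untransfected Hek293: compounds (15-point titration, triplicate) plus phosphodiesterase inhibitor Ro20-1724 added after 18 h plating; 30 min RT. Intracellular cAMP via competitive d2/cryptate immunoassay, 1 h incubation.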

[15] = molecular target: Thyrotropin receptor (Homo sapiens) (UniProt P16473); assay: qHTS assay to identify small molecule antagonists of the thyroid stimulating hormone receptor (TSHR) signaling pathway (AID 1259385; calls by dose curve; also: nearly all actives have a fitted effect of over 20% in size)
Chain of Thyrotropin receptor (Homo sapiens) (P16473 whole entry, looked up): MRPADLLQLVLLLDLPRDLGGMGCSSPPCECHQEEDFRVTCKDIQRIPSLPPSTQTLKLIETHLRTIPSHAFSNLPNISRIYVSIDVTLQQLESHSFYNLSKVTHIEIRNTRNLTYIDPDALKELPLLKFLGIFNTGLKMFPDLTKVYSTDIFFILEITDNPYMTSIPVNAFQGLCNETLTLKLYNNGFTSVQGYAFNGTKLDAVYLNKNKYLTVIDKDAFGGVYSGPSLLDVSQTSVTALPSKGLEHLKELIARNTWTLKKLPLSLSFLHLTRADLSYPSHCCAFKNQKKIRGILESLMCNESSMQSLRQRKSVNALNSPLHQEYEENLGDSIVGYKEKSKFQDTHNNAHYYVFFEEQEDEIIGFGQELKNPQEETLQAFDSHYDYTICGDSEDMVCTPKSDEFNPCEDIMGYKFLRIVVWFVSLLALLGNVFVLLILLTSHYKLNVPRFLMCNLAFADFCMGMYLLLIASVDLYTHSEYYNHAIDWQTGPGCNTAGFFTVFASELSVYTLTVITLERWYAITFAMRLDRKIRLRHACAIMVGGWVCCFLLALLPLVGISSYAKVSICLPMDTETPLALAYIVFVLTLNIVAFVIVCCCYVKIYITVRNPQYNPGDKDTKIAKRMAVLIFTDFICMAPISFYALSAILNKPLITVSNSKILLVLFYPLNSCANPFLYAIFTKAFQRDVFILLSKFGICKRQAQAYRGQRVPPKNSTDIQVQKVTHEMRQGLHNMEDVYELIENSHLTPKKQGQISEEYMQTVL
How it was run: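 Antagonist mode: compound-treated TSHR-expressing HEK293 cells were stimulated with 1.5 ng/mL TSH (final) in presence of Ro20-1724 for 30 min at RT. HTRF cAMP detection after 1 h; each compound tested at 15 concentrations, triplicate.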

[16] = qHTS assay to identify small molecule phospholipidosis (PLD) inducers (AID 1259344; active = well fitted curve in the direction sought with a large enough effect; an effect the other way counts as inactive or inconclusive)
How it was run: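 Phospholipidosis is scored by imaging LipidTOX-stained pits in HepG2 cells exposed to compound for 24 h at 37 C; pit counts and integrated intensities per well and per cell serve as outputs.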

[17] = molecular target: Androgen receptor (Homo sapiens) (UniProt P10275); assay: qHTS assay to identify small molecule agonists of the androgen receptor (AR) signaling pathway in the presence of an antagonist (AID 1259381; calls by dose curve; also: nearly all actives have a fitted effect of over 15% in size)
Chain of Androgen receptor (Homo sapiens) (P10275 whole entry, looked up): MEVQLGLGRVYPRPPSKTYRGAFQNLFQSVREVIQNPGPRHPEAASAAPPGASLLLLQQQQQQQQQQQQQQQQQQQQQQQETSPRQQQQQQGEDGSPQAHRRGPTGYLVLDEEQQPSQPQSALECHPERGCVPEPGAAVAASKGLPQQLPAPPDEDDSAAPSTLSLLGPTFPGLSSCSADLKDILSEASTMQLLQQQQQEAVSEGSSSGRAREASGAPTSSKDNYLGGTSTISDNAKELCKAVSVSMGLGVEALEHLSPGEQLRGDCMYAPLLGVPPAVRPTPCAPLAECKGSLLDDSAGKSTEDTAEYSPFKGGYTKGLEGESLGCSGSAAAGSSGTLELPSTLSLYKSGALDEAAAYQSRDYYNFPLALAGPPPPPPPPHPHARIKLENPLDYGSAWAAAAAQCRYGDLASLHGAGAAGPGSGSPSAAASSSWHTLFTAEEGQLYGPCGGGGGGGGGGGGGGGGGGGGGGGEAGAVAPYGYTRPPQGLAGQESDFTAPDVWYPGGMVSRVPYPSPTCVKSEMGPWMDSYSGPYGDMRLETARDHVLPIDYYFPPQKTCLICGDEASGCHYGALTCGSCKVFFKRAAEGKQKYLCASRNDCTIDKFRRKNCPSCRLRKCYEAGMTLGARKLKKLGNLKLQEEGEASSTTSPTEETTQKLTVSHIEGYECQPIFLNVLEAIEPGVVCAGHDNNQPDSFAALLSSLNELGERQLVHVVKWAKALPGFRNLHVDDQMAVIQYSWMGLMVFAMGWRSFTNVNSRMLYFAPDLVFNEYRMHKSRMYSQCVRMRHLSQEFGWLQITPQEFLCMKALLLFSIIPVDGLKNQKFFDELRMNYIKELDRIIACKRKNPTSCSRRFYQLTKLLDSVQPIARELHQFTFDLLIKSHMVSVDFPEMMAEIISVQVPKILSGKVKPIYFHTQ
How it was run: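 MDA-kb2 cells, 3,000/well, rested 5hr at 37C/0% CO2 → nilutamide 3.0uM final or buffer → compounds, 15 conc. → 16hr at 37C → ONE-Glo, 30min RT → luminescence.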

[18] = molecular target: Estrogen receptor (Homo sapiens) (UniProt P03372); assay: qHTS assay to identify small molecule agonists of the estrogen receptor alpha (ER-alpha) signaling pathway in the presence of an antagonist (AID 1259383; calls by dose curve; also: top concentration of the series differs between compounds; nearly all actives have a fitted effect of over 15% in size)
Chain of Estrogen receptor (Homo sapiens) (P03372 whole entry, looked up): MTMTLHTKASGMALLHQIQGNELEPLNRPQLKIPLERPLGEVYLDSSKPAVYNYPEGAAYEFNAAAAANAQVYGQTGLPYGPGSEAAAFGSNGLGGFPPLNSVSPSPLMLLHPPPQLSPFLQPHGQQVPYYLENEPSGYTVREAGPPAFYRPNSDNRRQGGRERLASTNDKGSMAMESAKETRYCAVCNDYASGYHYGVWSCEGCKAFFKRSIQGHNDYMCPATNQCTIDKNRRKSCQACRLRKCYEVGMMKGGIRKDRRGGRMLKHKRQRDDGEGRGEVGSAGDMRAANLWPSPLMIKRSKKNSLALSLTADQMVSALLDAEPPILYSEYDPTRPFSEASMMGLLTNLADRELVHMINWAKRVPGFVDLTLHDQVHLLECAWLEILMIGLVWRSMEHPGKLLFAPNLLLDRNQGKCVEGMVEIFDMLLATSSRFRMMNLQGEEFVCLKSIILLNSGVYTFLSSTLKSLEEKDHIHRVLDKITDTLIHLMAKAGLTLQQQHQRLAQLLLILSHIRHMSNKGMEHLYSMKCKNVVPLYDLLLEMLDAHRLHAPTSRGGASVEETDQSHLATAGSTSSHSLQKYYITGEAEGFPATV
How it was run: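 VM7Luc4E2, endog. ER-alpha + 4×ERE-luc; charcoal-stripped FBS, phenol red-free, 5 d; 24hr plating; +10.0nM ICI-182,780 (final); cpds 15 conc, 22hr, 37C/5% CO2; ONE-Glo luminescence.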
% is scaled to controls: 0 for no effect and ±100 for the full control effect.

CCOP(O)OCC
inactive: Potency [1] | Potency [2] | Potency [3] | Potency [4] | Potency [5] | Potency [6] | Potency [7] | Potency [8] | Potency [9] | Potency [10] | Potency [11] | Potency [12] | Potency [13] | outcome [14] | Potency [15]

NCC(CC(=O)O)c1ccc(Cl)cc1 (centres undefined)
inactive: activity change, negative = cytotoxicity [1] 0.211% [at 0.349 µM] | viability change, negative = cytotoxic [2] 0.181% [at 0.349 µM] | outcome [16] | activity change, negative = inhibition [3] 13.2% [at 0.349 µM] | activity change, negative = cytotoxicity [4] -1.28% [at 0.349 µM] | viability change, negative = cytotoxic [5] 4.25% [at 0.349 µM] | viability change, negative = cytotoxic [6] 1.24% [at 0.349 µM] | activity change, negative = inhibition [8] 38.7% [at 0.349 µM] | activity, negative = inhibition [10] 0.814% [at 0.349 µM] | activity change, negative = cytotoxicity [11] 0.676% [at 0.35 µM] | activity change, negative = cytotoxicity [13] 5.5% [at 0.349 µM] | cAMP activity change [14] 0.519% [at 0.349 µM] | activity change, negative = inhibition [15] 2.95% [at 0.349 µM]

C/C=C/C=O
inactive: Potency [1] | Potency [2] | Potency [3] | Potency [4] | Potency [5] | Potency [6] | Potency [8] | Potency [11] | Potency [13]

O=C(CBr)Nc1ccc(Cl)cc1C(=O)c1ccccc1F
inactive: Potency [1] | Potency [2] | Potency [3] | Potency [4] | Potency [5] | Potency [6] | Potency [7] | Potency [8] | Potency [10] | Potency [11] | Potency [12] | Potency [17] | Potency [13] | Potency [18] | outcome [14] | Potency [15]

[CH3][Sn]([CH3])([Cl])[Cl]
inactive: Potency [1] | Potency [2] | Potency [3] | Potency [4] | Potency [5] | Potency [6] | Potency [11] | Potency [12] | Potency [13]
active: Potency [7] 7.82 µM and 24.3 µM

O=C(CBr)OCc1ccccc1
inactive: Potency [1] | Potency [2] | Potency [3] | Potency [4] | Potency [5] | Potency [6] | Potency [7] | Potency [10] | Potency [12] | Potency [13] | Potency [18]

CCCC(Cn1cncn1)c1ccc(Cl)cc1Cl (centres undefined)
inactive: Potency [1] | Potency [2] | Potency [3] | Potency [4] | Potency [5] | Potency [6] | Potency [7] | Potency [11] | Potency [13] | outcome [14]
active: Potency [8] 17.2 µM

BrCC(Br)C1CCC(Br)C(Br)C1 (centres undefined)
inactive: Potency [1] | Potency [2] | Potency [3] | Potency [4] | Potency [5] | Potency [6] | Potency [7] | Potency [8] | Potency [11] | Potency [12] | Potency [13] | outcome [14]

Nc1nc(N)nc(N)n1
inactive: Potency [1] | Potency [2] | Potency [3] | Potency [4] | Potency [5] | Potency [6] | Potency [7] | Potency [8] | Potency [10] | Potency [11] | Potency [13] | outcome [14] | Potency [15]

O=C(O)c1ccccc1C(=O)Nc1cccc2ccccc12
inactive: Potency [1] | Potency [2] | Potency [3] | Potency [4] | Potency [5] | Potency [7] | Potency [8] | Potency [10] | outcome [14] | Potency [15]

C(=NC1CCCCC1)=NC1CCCCC1
inactive: Potency [1] | Potency [3] | Potency [4] | Potency [5] | Potency [6] | Potency [7] | Potency [12] | Potency [13] | Potency [18] | outcome [14] | Potency [15]
active: Potency [2] 8.69 µM

N#Cc1ccc(Cl)cc1
inactive: Potency [1] | Potency [2] | Potency [3] | Potency [4] | Potency [5] | Potency [6] | Potency [7] | Potency [8] | Potency [11] | Potency [12] | Potency [13] | Potency [18] | outcome [14] | Potency [15]

C=CCN1CC[C@]23c4c5ccc(O)c4O[C@H]2C(=O)CC[C@@]3(O)[C@H]1C5
inactive: Potency [1] | Potency [2] | outcome [16] | Potency [3] | Potency [4] | Potency [5] | Potency [6] | Potency [7] | Potency [9] | Potency [12] | Potency [13] | outcome [14] | Potency [15]
